# Laboratory results taken from PMC7826789 (International Journal of Molecular Sciences, 2021).
# What was measured:
# Details in all cases: Compound Concentration (nM):1000
# TNK1 = tested on: TNK1
# TNK2 = tested on: TNK2
# TNNI3K = tested on: TNNI3K
# TRKA = tested on: T1, TRKA
# T1 construct: gene NTRK1
# TRKB = tested on: T2, TRKB
# T2 construct: gene NTRK2
# TRKC = tested on: T3, TRKC
# T3 construct: gene NTRK3
# TRPM6 = tested on: TRPM6
# TSSK1B = tested on: TSSK1B
# TSSK3 = tested on: TSSK3
# TTK = tested on: TTK
# 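Note: KINOMEscan scanMAX binding as percent activity remaining versus control; lower means stronger binding.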
SMILES,Percent Control (TNK1),Percent Control (TNK2),Percent Control (TNNI3K),Percent Control (TRKA),Percent Control (TRKB),Percent Control (TRKC),Percent Control (TRPM6),Percent Control (TSSK1B),Percent Control (TSSK3),Percent Control (TTK)
NS(=O)(=O)c1ccc(N/N=C2\C(=O)Nc3ccc(Cl)cc32)cc1 [GW280670X],100%,100%,100%,43%,94%,89%,100%,100%,100%,40%
CCS(=O)(=O)c1ccc(OC)c(Nc2ncc(-c3cccc(F)c3)o2)c1 [GW621970X],38%,90%,66%,11%,30%,48%,88%,100%,100%,100%
COc1cc(/C=N/Nc2ncnc3[nH]ncc23)ccc1O [GW578748X],100%,100%,100%,42%,70%,88%,95%,100%,100%,68%
Cl.O=C(Nc1ccc(Oc2ccc3[nH]c(NC(=O)c4ccccc4)nc3c2)cc1)Nc1cc(C(F)(F)F)ccc1F [GW709042A],66%,100%,55%,27%,35%,29%,100%,100%,100%,87%
CN(C)c1cc2c(Nc3ccc4c(cnn4Cc4ccccc4)c3)ncnc2cn1 [GW282974X],93%,84%,100%,65%,92%,93%,92%,100%,99%,87%
COc1ccc2[nH]c3c4[nH]c5ccc(OC)cc5c4c4c(c3c2c1)C(=O)NC4=O [GW296115X],29%,69%,90%,40%,59%,47%,79%,89%,89%,50%
CC(C)COC(=O)c1ccc2c(c1)/C(=C/Nc1ccc(S(N)(=O)=O)cc1)C(=O)N2 [GW416981X],100%,100%,100%,23%,55%,59%,100%,100%,100%,6.3%
COc1ccc2cc(-c3c(-c4ccncc4)nc(-c4ccc(S(C)(=O)=O)cc4C)n3C)ccc2c1 [SB-633825],57%,61%,100%,73%,70%,60%,71%,74%,57%,91%
Cl.c1ccc(Cc2nc3ccc(Nc4ncnc5ccccc45)cc3[nH]2)cc1 [GR269666A],100%,100%,84%,100%,92%,100%,97%,70%,100%,51%
C/C(Nc1ccc(S(N)(=O)=O)cc1)=C1/C(=O)Nc2ccccc21 [GW335962X],100%,100%,69%,7.9%,25%,42%,84%,100%,75%,12%
O=C1Nc2ccc(C(=O)c3ccco3)cc2C1=Cc1cc(Cl)c(O)c(Cl)c1 [GW406108X],79%,100%,100%,33%,75%,61%,95%,100%,87%,30%
CCS(=O)(=O)c1ccc(OC)c(Nc2ncc(-c3cccc(OC)c3)o2)c1 [GW580509X],30%,100%,100%,16%,46%,67%,100%,100%,100%,90%
COc1cc2ncn(-c3cc(O[C@H](C)c4ccccc4Cl)c(C(N)=O)s3)c2cc1OC [GSK237701A],82%,58%,100%,31%,51%,59%,89%,74%,39%,82%
Nc1ncnc2occ(-c3ccc(NC(=O)Nc4cc(C(F)(F)F)ccc4F)cc3)c12 [GW770249X],85%,100%,40%,3%,1.6%,0.1%,100%,100%,84%,61%
Cl.O=C(Nc1ccc(Oc2ccc3[nH]c(NC(=O)c4ccco4)nc3c2)cc1)Nc1cc(C(F)(F)F)ccc1F [GW683134A],36%,100%,53%,5%,6%,3%,100%,100%,100%,85%
COc1cc2ncnc(Nc3ccc4c(cnn4Cc4ccccc4)c3)c2cc1OC.Cl [GW282449A],100%,77%,100%,100%,100%,100%,87%,100%,100%,96%
NS(=O)(=O)c1ccc(N/N=C2\C(=O)Nc3ccc(C(=O)NCc4ccncc4)cc32)cc1 [GW300657X],100%,100%,96%,7.6%,21%,37%,89%,100%,89%,5.5%
COc1cccc(-c2c[nH]c3c(N/N=C/c4ccncc4)ncnc23)c1 [GW814408X],100%,100%,31%,64%,100%,100%,97%,98%,98%,79%
Cl.O=S1CCN(Cc2ccc(-c3ccc4ncnc(Nc5ccc(OCc6ccccc6)c(F)c5)c4c3)o2)CC1 [GW576924A],100%,100%,100%,100%,100%,100%,92%,90%,100%,100%
CCc1ccc(Oc2nccc(-c3c(-c4ccc(F)cc4)ncn3C3CCNCC3)n2)cc1 [SB-242719],80%,82%,100%,86%,98%,98%,100%,99%,90%,80%
